Assay results published in PubChem BioAssay (EPA / NIEHS).
Inconclusive results are not listed. Active and inactive are the calls of the source. Rule for the calls, unless noted: active = hit-call score of the fitted dose curve at least 0.9, where 1 is the maximum; inactive = score below 0.9.

Experiments:
[1] = target: human Peroxisome Proliferator-activated Receptor delta (PPARd), PPARD (gene 5467) (UniProt Q03181); assay: ATG_PPARd_TRANS: Attagene TRANS-FACTORIAL HepG2 Assay for human Peroxisome Proliferator-activated Receptor delta (PPARd) (AID 2283002; active = hit-call score of the fitted dose curve at least 0.9, where 1 is the maximum)
Outline: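 Transient HepG2 transfection (multiple GAL4-UAS RTUs, chimeric receptor-Gal4); 24 h dosing; total RNA → oligo(dT) RT → PCR → 6-FAM primer extension → HpaI cut → CE. Positive direction vs DMSO.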

[2] = target: Peroxisome proliferator-activated receptor gamma (Homo sapiens) (UniProt P37231); assay: ATG_PPARg_TRANS: Attagene TRANS-FACTORIAL HepG2 Assay for human Peroxisome Proliferator-activated Receptor-gamma (PPARg) (AID 2283007; active = hit-call score of the fitted dose curve at least 0.9, where 1 is the maximum)
Outline: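 After 24 h of chemical exposure, transfected HepG2 cells carrying PPARγ-Gal4 chimera reporter constructs are lysed for RNA. Reporter transcripts are measured by RT-PCR and capillary electrophoresis with fluorescent labelling, and gain of signal is fitted versus DMSO.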

[3] = target: human Retinoic Acid Receptor gamma (RARg), RARG (gene 5916) (UniProt P13631); assay: ATG_RARg_TRANS: Attagene TRANS-FACTORIAL HepG2 Assay for human Retinoic Acid Receptor gamma (RARg) (AID 2283009; active = hit-call score of the fitted dose curve at least 0.9, where 1 is the maximum)
Outline: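 HepG2 transiently transfected with GAL4-UAS reporter units and chimeric NR-Gal4 constructs; 24 h compound exposure. Reporter mRNA quantified by RT-PCR, FAM labeling, HpaI digestion and capillary electrophoresis; gain-of-signal versus DMSO.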

[4] = target: human RAR-related Orphan Receptor beta (RORb), RORB (gene 6096) (UniProt Q92753); assay: ATG_RORb_TRANS: Attagene TRANS-FACTORIAL HepG2 Assay for human RAR-related Orphan Receptor beta (RORb) (AID 2283010; active = hit-call score of the fitted dose curve at least 0.9, where 1 is the maximum)
Outline: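 HepG2 cells transiently transfected with GAL4-UAS reporter units expressing chimeric NR-Gal4 protein; reporter mRNA measured 24 h after dosing by RT-PCR, 6-FAM labelling and capillary electrophoresis. Gain-of-signal fitted relative to DMSO baseline.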

[5] = target: human Thyroid Receptor alpha (THRa1), THRA (gene 7067) (UniProt P10827); assay: ATG_THRa1_TRANS: Attagene TRANS-FACTORIAL HepG2 Assay for human Thyroid Receptor alpha (THRa1) (AID 2283014; active = hit-call score of the fitted dose curve at least 0.9, where 1 is the maximum)
Outline: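 Reporter transcript induction, read by capillary electrophoresis of 6-FAM-labelled RT-PCR products, reflects activity of a transfected THRa1-Gal4 fusion in HepG2 liver cells. Cells were dosed for 24 h; activity was fitted in the positive direction against DMSO.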

[6] = target: Nuclear receptor subfamily 1 group I member 2 (Homo sapiens) (UniProt O75469); assay: ATG_PXR_TRANS: Attagene TRANS-FACTORIAL HepG2 Assay for human Pregnane X Receptor (PXR) (AID 2283008; active = hit-call score of the fitted dose curve at least 0.9, where 1 is the maximum)
Outline: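 Measures mRNA induction of a GAL4-UAS-driven reporter in human HepG2 cells transiently expressing PXR fused to Gal4, following 24 h treatment. DMSO served as negative control and baseline.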

[7] = target: human Vitamin D Receptor (VDR), VDR (gene 7421) (UniProt P11473); assay: ATG_VDR_TRANS: Attagene TRANS-FACTORIAL HepG2 Assay for human Vitamin D Receptor (VDR) (AID 2283022; active = hit-call score of the fitted dose curve at least 0.9, where 1 is the maximum)
Outline: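 Steps: transfect HepG2 with GAL4-UAS-driven reporter constructs; dose compounds 24 h; isolate RNA, reverse-transcribe, PCR-amplify with 6-FAM-labelled primer extension and HpaI digestion; quantify fragments by capillary electrophoresis relative to DMSO.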

[8] = target: Retinoic acid receptor RXR-alpha (Homo sapiens) (UniProt P19793); assay: ATG_RXRa_TRANS: Attagene TRANS-FACTORIAL HepG2 Assay for human Retinoid X Receptor alpha (RXRa) (AID 2283012; active = hit-call score of the fitted dose curve at least 0.9, where 1 is the maximum)
Outline: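 HepG2 cells transiently transfected with GAL4-UAS reporter units and chimeric RXRa-Gal4 protein, treated 24 h. Reporter mRNA measured by RT-PCR, fluorescent labelling, HpaI digestion and capillary electrophoresis. Induction fitted against DMSO.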

[9] = read-out: Intercellular Adhesion Molecule 1 (ICAM1), ICAM1 (gene 3383); assay: BSK_3C_ICAM1: BioMAP Diversity Plus: 3C Assay for Intercellular Adhesion Molecule 1 (ICAM1) Biomarker Activity (AID 2283003); conditions: primary human endothelial cells (HUVEC); actives raise or lower the signal
Outline: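 HUVEC primary cells stimulated under 3C conditions; ICAM1 measured by ELISA 24 h after compound dosing. Curves fitted bidirectionally against the DMSO baseline. Overt cytotoxicity checked by SRB staining of parallel cultures.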

[10] = BSK_3C_Proliferation: Cell Proliferation Assessment in the BioMAP Diversity Plus: 3C Assay (AID 2283006); conditions: primary human endothelial cells (HUVEC);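 for AC50: potency may reflect either rise or fall in cell number versus DMSO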
Outline: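 Subconfluent HUVEC (3C system) cultured with chemical; relative cell number read at 48 h by sulforhodamine B total-protein staining (0.1% SRB after 10% TCA fixation, 560 nm). Bidirectional fit relative to DMSO.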

[11] = target: human RAR-related Orphan Receptor gamma (RORg), RORC (gene 6097) (UniProt P51449); assay: ATG_RORg_TRANS: Attagene TRANS-FACTORIAL HepG2 Assay for human RAR-related Orphan Receptor gamma (RORg) (AID 2283011; active = hit-call score of the fitted dose curve at least 0.9, where 1 is the maximum)
Outline: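 First, HepG2 liver cells were transfected with GAL4-UAS-driven reporter constructs and the RORg-Gal4 fusion. Next, they were treated with chemical for 24 h. Finally, reporter mRNA was quantified by RT-PCR and capillary electrophoresis, with upward activity fitted against DMSO.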

[12] = read-out: E-selectin (Homo sapiens) (UniProt P16581); assay: BSK_3C_Eselectin: BioMAP Diversity Plus: 3C Assay for Eselectin Biomarker Activity (AID 2283015); conditions: primary human endothelial cells (HUVEC); actives raise or lower the signal
Outline: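 ELISA read-out of E-selectin on endothelial monolayers after 24 h chemical treatment. Human umbilical vein primary cells served as the system, with DMSO defining baseline activity for bidirectional fitting.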

[13] = read-out: Interleukin-1 alpha (IL1a), IL1A (gene 3552); assay: BSK_BE3C_IL1a: BioMAP Diversity Plus: BE3C Assay for Interleukin-1 alpha (IL1a) Biomarker Activity (AID 2283016); conditions: primary human bronchial epithelial cells; actives raise or lower the signal
Outline: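 Human primary bronchial epithelial cells, 24 h chemical exposure; IL-1a quantified by ELISA, fitted bidirectionally against DMSO. Cytotoxicity assessed in parallel by SRB total-protein staining at the time of measurement.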

[14] = read-out: Monocyte Chemoattractant Protein-1 (MCP1), CCL2 (gene 6347); assay: BSK_3C_MCP1: BioMAP Diversity Plus: 3C Assay for Monocyte Chemoattractant Protein-1 (MCP1) Biomarker Activity (AID 2283017); conditions: primary human endothelial cells (HUVEC); actives raise or lower the signal
Outline: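 ELISA read-out of MCP-1 from human umbilical vein endothelial cell cultures harvested 24 h post-dosing. Gain or loss of signal was fitted relative to DMSO.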

[15] = read-out: Monocyte Chemoattractant Protein-1 (MCP1), CCL2 (gene 6347); assay: BSK_4H_MCP1: BioMAP Diversity Plus: 4H Assay for Monocyte Chemoattractant Protein-1 (MCP1) Biomarker Activity (AID 2283018); conditions: primary human endothelial cells (HUVEC); actives raise or lower the signal
Outline: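 Human umbilical vein endothelial cells (4H system) exposed to chemicals for 24 h in 96-well format. MCP-1 measured by ELISA; bidirectional fitting against DMSO, with SRB total-protein staining in parallel cultures for cytotoxicity.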

[16] = read-out: Human Leukocyte Antigen - DR isotype (HLADR), HLA-DRA (gene 3122); assay: BSK_3C_HLADR: BioMAP Diversity Plus: 3C Assay for Human Leukocyte Antigen - DR isotype (HLADR) Biomarker Activity (AID 2283019); conditions: primary human endothelial cells (HUVEC); actives raise or lower the signal
Outline: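 ELISA readout of surface HLA-DR on human umbilical vein endothelium, taken 24 h after chemical treatment. Gain- and loss-of-signal were both fitted relative to DMSO.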

[17] = read-out: Interleukin-8 (IL8), CXCL8 (gene 3576); assay: BSK_3C_IL8: BioMAP Diversity Plus: 3C Assay for Interleukin-8 (IL8) Biomarker Activity (AID 2283020); conditions: primary human endothelial cells (HUVEC); actives raise or lower the signal
Outline: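 Primary human umbilical vein endothelial cells were dosed for 24 h. IL-8 was quantified by ELISA and fitted bidirectionally against DMSO. Cytotoxicity was assessed in parallel cultures by SRB staining at 560 nm.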

[18] = read-out: Monokine induced gamma interferon (MIG), CXCL9 (gene 4283); assay: BSK_3C_MIG: BioMAP Diversity Plus: 3C Assay for Monokine induced gamma interferon (MIG) Biomarker Activity (AID 2283021); conditions: primary human endothelial cells (HUVEC); actives raise or lower the signal
Outline: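 HUVEC primary endothelial cultures dosed with chemical; MIG quantified by ELISA at 24 h. Data fitted bidirectionally against DMSO control, with parallel SRB total-protein staining for cytotoxicity.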

[19] = BSK_3C_SRB: Viability Assessment in the BioMAP Diversity Plus: 3C Assay (AID 2283023); conditions: primary human endothelial cells (HUVEC);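 note: fitted both ways against DMSO so a hit may be signal rise or drop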
Outline: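 Absorbance at 560 nm of sulforhodamine B-stained (0.1%) total protein served as a cytotoxicity readout in human umbilical vein endothelial cells, 24 h after chemical treatment. Signal was fitted bidirectionally relative to DMSO.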

[20] = target: human Retinoid X Receptor beta (RXRb), RXRB (gene 6257) (UniProt P28702); assay: ATG_RXRb_TRANS: Attagene TRANS-FACTORIAL HepG2 Assay for human Retinoid X Receptor beta (RXRb) (AID 2283013; active = hit-call score of the fitted dose curve at least 0.9, where 1 is the maximum)
Outline: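 HepG2 cells were transiently transfected with multiplexed GAL4-UAS reporters and a chimeric RXRb-Gal4 construct, then exposed for 24 h. Reporter mRNA was quantified by RT-PCR, FAM labeling, HpaI digestion and capillary electrophoresis; gain of signal was scored against DMSO.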

Measured: AC50

Chain of Peroxisome proliferator-activated receptor gamma (Homo sapiens) (P37231 whole entry, looked up, the tested form may be a part): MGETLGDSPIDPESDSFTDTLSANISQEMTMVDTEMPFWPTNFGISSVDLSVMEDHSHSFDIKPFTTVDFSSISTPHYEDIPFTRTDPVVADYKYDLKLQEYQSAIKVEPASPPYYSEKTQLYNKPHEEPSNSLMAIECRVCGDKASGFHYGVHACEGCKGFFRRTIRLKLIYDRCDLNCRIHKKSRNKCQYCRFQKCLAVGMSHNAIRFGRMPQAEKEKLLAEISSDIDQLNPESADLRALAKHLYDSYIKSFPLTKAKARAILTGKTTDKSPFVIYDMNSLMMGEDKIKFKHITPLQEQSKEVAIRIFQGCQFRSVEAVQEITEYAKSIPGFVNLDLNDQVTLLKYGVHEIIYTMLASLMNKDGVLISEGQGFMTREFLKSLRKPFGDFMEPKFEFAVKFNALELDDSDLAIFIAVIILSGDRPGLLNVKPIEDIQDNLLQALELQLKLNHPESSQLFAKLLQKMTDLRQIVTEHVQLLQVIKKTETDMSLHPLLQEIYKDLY
Chain of human RAR-related Orphan Receptor beta (RORb), RORB (gene 6096) (Q92753 whole entry, looked up, the tested form may be a part): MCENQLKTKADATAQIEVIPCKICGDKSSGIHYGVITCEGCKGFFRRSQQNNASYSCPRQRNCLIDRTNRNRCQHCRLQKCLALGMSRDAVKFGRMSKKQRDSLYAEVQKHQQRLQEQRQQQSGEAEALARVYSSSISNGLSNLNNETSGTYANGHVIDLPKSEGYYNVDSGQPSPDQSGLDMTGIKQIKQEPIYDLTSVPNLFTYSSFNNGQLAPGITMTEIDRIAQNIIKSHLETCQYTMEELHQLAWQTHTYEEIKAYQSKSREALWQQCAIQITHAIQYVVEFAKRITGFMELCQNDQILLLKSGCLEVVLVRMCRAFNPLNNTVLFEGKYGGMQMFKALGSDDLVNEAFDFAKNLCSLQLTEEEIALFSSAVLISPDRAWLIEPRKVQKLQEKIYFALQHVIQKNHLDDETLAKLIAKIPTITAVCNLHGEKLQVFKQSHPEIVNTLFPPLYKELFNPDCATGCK
Chain of human RAR-related Orphan Receptor gamma (RORg), RORC (gene 6097) (P51449 whole entry, looked up, the tested form may be a part): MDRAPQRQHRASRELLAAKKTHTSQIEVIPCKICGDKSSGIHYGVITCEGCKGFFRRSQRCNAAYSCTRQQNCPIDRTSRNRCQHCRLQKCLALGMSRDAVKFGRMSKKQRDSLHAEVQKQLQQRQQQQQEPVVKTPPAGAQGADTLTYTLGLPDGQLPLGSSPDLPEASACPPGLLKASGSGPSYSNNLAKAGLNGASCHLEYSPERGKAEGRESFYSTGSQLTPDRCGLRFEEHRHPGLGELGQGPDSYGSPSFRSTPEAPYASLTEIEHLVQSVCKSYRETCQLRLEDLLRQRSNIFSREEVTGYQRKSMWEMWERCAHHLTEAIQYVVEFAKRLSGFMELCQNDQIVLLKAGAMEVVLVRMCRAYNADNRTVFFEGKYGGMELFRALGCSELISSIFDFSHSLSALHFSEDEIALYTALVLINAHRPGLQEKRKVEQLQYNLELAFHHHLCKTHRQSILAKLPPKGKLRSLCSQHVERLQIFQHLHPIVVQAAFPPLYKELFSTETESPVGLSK
Chain of Retinoic acid receptor RXR-alpha (Homo sapiens) (P19793 whole entry, looked up, the tested form may be a part): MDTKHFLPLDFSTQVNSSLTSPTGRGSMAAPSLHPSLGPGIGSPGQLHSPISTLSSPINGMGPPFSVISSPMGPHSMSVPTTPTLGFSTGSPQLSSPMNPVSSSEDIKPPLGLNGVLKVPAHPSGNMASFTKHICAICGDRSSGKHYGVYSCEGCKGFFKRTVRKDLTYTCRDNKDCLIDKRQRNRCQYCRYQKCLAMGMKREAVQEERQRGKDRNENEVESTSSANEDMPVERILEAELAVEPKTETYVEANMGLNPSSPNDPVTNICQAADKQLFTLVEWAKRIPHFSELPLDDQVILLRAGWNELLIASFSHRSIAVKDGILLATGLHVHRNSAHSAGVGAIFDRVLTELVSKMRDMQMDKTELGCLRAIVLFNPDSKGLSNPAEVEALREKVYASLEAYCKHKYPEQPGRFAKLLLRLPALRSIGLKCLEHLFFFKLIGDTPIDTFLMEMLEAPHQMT
Chain of human Peroxisome Proliferator-activated Receptor delta (PPARd), PPARD (gene 5467) (Q03181 whole entry, looked up, the tested form may be a part): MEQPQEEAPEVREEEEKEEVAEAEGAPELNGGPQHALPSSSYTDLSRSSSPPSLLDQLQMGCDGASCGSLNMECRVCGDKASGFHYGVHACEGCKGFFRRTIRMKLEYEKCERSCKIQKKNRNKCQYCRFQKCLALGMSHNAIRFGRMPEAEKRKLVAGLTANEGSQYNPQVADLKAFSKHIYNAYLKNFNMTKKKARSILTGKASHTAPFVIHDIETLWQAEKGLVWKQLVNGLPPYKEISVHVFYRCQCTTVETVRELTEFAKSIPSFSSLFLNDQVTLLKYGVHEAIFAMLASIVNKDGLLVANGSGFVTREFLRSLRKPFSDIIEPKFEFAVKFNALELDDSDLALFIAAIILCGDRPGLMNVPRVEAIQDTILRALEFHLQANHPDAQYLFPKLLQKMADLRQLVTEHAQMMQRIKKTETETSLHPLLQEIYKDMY
Chain of human Thyroid Receptor alpha (THRa1), THRA (gene 7067) (P10827 whole entry, looked up, the tested form may be a part): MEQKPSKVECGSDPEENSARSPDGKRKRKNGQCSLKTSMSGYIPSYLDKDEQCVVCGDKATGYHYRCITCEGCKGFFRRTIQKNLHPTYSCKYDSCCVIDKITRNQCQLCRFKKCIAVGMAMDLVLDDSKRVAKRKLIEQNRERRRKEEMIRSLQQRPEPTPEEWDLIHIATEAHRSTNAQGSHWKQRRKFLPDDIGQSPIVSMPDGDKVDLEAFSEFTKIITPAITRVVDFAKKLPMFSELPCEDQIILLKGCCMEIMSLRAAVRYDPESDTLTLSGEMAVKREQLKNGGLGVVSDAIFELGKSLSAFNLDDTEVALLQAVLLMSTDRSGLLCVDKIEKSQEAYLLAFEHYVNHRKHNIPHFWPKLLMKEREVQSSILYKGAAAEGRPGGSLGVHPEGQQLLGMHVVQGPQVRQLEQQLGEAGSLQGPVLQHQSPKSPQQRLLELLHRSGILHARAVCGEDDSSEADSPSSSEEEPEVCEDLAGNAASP
Chain of human Retinoid X Receptor beta (RXRb), RXRB (gene 6257) (P28702 whole entry, looked up, the tested form may be a part): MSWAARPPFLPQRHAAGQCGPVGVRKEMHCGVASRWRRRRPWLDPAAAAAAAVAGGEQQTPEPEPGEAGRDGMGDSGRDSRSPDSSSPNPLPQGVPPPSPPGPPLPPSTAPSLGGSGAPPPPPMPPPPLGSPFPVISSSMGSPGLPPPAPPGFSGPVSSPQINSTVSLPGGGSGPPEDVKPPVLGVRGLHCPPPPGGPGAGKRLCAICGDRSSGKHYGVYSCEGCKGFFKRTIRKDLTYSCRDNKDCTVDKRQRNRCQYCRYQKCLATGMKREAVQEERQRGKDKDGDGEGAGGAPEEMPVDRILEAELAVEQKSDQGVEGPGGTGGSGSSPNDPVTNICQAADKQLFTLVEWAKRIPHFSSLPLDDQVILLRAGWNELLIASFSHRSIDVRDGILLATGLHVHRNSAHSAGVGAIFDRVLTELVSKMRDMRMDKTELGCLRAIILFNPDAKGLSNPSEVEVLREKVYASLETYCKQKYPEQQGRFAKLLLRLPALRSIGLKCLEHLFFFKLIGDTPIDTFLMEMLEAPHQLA
Chain of Nuclear receptor subfamily 1 group I member 2 (Homo sapiens) (O75469 whole entry, looked up, the tested form may be a part): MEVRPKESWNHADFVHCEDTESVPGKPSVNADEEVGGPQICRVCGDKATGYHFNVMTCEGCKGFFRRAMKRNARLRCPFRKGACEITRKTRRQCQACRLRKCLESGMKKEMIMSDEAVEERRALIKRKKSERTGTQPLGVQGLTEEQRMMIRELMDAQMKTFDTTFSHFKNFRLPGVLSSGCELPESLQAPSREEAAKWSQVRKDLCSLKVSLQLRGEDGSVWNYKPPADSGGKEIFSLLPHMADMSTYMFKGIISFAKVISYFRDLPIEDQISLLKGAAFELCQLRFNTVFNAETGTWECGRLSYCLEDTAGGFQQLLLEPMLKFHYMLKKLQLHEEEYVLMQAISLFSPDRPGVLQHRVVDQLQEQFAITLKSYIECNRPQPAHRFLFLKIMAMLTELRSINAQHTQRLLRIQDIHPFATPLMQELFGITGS
Chain of E-selectin (Homo sapiens) (P16581 whole entry, looked up): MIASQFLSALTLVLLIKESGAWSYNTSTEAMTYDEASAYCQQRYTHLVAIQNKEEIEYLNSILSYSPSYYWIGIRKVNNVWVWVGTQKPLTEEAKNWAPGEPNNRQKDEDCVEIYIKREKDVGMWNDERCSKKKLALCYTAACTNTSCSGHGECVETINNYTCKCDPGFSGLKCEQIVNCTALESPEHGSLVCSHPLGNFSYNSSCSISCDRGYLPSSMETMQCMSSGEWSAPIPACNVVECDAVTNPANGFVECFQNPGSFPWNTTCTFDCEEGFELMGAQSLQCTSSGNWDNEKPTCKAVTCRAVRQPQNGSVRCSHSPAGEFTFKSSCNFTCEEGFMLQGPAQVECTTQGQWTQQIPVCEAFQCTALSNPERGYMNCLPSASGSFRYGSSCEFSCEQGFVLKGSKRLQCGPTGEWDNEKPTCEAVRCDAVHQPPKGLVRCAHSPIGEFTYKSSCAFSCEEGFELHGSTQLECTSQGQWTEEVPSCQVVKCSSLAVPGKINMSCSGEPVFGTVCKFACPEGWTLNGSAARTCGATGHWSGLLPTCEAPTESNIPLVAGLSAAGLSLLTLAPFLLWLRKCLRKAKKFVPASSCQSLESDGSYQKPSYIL
Chain of human Vitamin D Receptor (VDR), VDR (gene 7421) (P11473 whole entry, looked up, the tested form may be a part): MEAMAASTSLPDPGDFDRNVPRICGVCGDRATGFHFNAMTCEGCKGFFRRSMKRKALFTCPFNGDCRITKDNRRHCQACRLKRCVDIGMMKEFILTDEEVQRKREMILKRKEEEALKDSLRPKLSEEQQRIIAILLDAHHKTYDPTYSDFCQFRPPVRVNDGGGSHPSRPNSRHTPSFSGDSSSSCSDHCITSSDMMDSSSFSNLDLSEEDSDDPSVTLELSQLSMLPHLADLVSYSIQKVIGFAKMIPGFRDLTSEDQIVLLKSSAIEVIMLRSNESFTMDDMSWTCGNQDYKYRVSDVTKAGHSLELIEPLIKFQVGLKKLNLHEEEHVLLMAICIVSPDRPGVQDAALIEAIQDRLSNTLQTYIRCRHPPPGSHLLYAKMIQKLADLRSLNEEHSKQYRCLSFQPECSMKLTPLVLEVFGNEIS

CC(C)CBr
inactive: [1] | [2] | [3] | [4] | [5]

CCCCOCC1CO1 (configuration not stated)
inactive: [1] | [2] | [6] | [7]

COC(N)=O
inactive: [1] | [2] | [8] | [5]

CCOP(=S)(OCC)SCn1nnc2ccccc2c1=O
active: [2] 28.5 µM | [12] 20 µM | [16] 33.7 µM
not listed: [1] | [3] | [4] | [6] | [20]
inactive: all other assays above

c1ccc(OP(Oc2ccccc2)Oc2ccccc2)cc1
not listed: [1] | [3] | [4] | [5] | [6] | [7] | [8] | [20]
inactive: all other assays above

CCOc1ccc(C(C)(C)COCc2cccc(Oc3ccccc3)c2)cc1
active: [10] 697 nM | [6] 4.88 µM
not listed: [1] | [3] | [4] | [11]
inactive: all other assays above

c1ccc2c(c1)sc1ccccc12
not listed: [1] | [4] | [6] | [8] | [11] | [20]
inactive: all other assays above

CC(Cc1ccc(OCC(=O)O)cc1)NCC(O)c1csc(C(F)(F)F)n1 (configuration not stated)
not listed: [1] | [3] | [4] | [5] | [6] | [7] | [8] | [11]
inactive: all other assays above

O=C(O)CF
inactive: [4] | [11] | [8] | [20] | [7]

Nc1ccc(Sc2ccc(N)cc2)cc1
active: [2] 57.1 µM | [6] 50.6 µM
inactive: [4] | [11] | [8] | [20] | [7]

CCN(CC)c1ccccc1
not listed: [1] | [2] | [3] | [4] | [5] | [8] | [11]
inactive: all other assays above

CCOP(=S)(OCC)SCSCC
active: [20] 48.2 µM
not listed: [1] | [3] | [4] | [5] | [6] | [11]
inactive: all other assays above

Oc1ccccc1Br
inactive: [6]

Cc1ccc(C(=O)Cl)cc1
inactive: [2] | [4] | [11] | [8]

Cn1[nH]nnc1=S
inactive: [4] | [8]

CCCCN(CCCC)N=O
not listed: [1] | [2] | [3] | [4] | [5] | [7] | [11]
inactive: all other assays above

N#Cc1ccc(O)cc1
inactive: [4] | [11] | [8] | [20] | [5] | [7]
